Reference: the supplement of paper PMC8728848
Many of the other results were omitted from the sample, so the strongest signals are more common in it than they were.

Tests used:
Assay in all cases: glycan array binding signal (z-score within array); higher = stronger binding
Details in all cases: glycan notation: IUPAC condensed, linker removed
[1] = biological target: Fuc(a1-2)Gal(b1-3)GalNAc(a1-3)[Fuc(a1-2)]Gal(b1-4)Glc
Procedure, shortened: (§1)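 Glycan array data were curated from 3228 arrays in the Consortium for Functional Glycomics database and kept only where the protein sequence was available. Glycan names were converted to IUPAC-condensed notation, and columns mapping to the same glycan were averaged. The binding signal is a within-array Z-score, averaged across arrays of the same protein sequence at different concentrations or buffers and across linkers. Negative Z-scores can be read as non-binding.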

[2] = biological target: Fuc(a1-2)Gal(b1-4)[Fuc(a1-3)]GlcNAc(b1-3)Gal(b1-4)[Fuc(a1-3)]GlcNAc
Procedure, shortened: as §1

[3] = biological target: Fuc(a1-2)Gal(b1-4)[Fuc(a1-3)]GlcNAc(b1-3)[Neu5Ac(a2-6)Gal(b1-4)GlcNAc(b1-6)]Gal(b1-4)Glc
Procedure, shortened: as §1

[4] = biological target: Fuc(a1-2)[Gal(a1-3)]Gal(b1-4)GlcNAc(b1-6)GalNAc
Procedure, shortened: as §1

[5] = biological target: Fuc(a1-2)[GalNAc(a1-3)]Gal(b1-3)GalNAc(a1-3)[Fuc(a1-2)]Gal(b1-4)GlcNAc
Procedure, shortened: as §1

[6] = biological target: Fuc(a1-2)[GalNAc(a1-3)]Gal(b1-4)[Fuc(a1-3)]GlcNAc(b1-3)GalNAc
Procedure, shortened: as §1

[7] = biological target: Fuc(a1-3)[Gal(b1-4)]GlcNAc(b1-2)Man(a1-3)[Fuc(a1-3)[Gal(b1-4)]GlcNAc(b1-2)Man(a1-6)]Man(b1-4)GlcNAc(b1-4)[Fuc(a1-6)]GlcNAc
Procedure, shortened: as §1

Gal(a1-3)GalNAc = biological target: Gal(a1-3)GalNAc
Procedure, shortened: as §1

[8] = biological target: Gal(a1-3)[Gal(a1-4)]Gal(b1-4)GlcNAc
Procedure, shortened: as §1

Gal(a1-4)Gal(b1-4)Glc = biological target: Gal(a1-4)Gal(b1-4)Glc
Procedure, shortened: as §1

[9] = biological target: Gal(b1-3)GalNAc(b1-4)Gal(b1-4)Glc
Procedure, shortened: as §1

[10] = biological target: Gal(b1-3)GlcNAc(a1-3)Gal(b1-4)GlcNAc
Procedure, shortened: as §1

Gal(b1-4)Gal = biological target: Gal(b1-4)Gal
Procedure, shortened: as §1

[11] = biological target: Gal(b1-4)GalNAc(a1-3)[Fuc(a1-2)]Gal(b1-4)GlcNAc
Procedure, shortened: as §1

[12] = biological target: Gal(b1-4)GlcNAc(b1-3)Gal(b1-4)GlcNAc(b1-3)Gal(b1-4)GlcNAc(b1-2)Man(a1-3)[Gal(b1-4)GlcNAc(b1-3)Gal(b1-4)GlcNAc(b1-3)Gal(b1-4)GlcNAc(b1-2)Man(a1-6)]Man(b1-4)GlcNAc(b1-4)[Fuc(a1-6)]GlcNAc
Procedure, shortened: as §1

Gal(b1-6)Gal = biological target: Gal(b1-6)Gal
Procedure, shortened: as §1

Gal3S6S(b1-4)GlcNAc6S = biological target: Gal3S6S(b1-4)GlcNAc6S
Procedure, shortened: as §1

Gal6S(b1-4)Glc = biological target: Gal6S(b1-4)Glc
Procedure, shortened: as §1

[13] = biological target: GalNAc(b1-3)Gal(a1-4)Gal(b1-4)GlcNAc
Procedure, shortened: as §1

GalNAc(b1-4)GlcNAc = biological target: GalNAc(b1-4)GlcNAc
Procedure, shortened: as §1

GalNAc4S6S(b1-4)GlcNAc = biological target: GalNAc4S6S(b1-4)GlcNAc
Procedure, shortened: as §1

GalNAc6S(b1-4)GlcNAc = biological target: GalNAc6S(b1-4)GlcNAc
Procedure, shortened: as §1

GlcA(b1-3)Gal = biological target: GlcA(b1-3)Gal
Procedure, shortened: as §1

[14] = biological target: GlcNAc(a1-4)Gal(b1-3)GlcNAc
Procedure, shortened: as §1

[15] = biological target: GlcNAc(a1-4)Gal(b1-4)GlcNAc(b1-3)Gal(b1-4)Glc
Procedure, shortened: as §1

[16] = biological target: GlcNAc(b1-2)Gal(b1-3)GalNAc
Procedure, shortened: as §1

[17] = biological target: GlcNAc(b1-2)[GlcNAc(b1-4)]Man(a1-3)[GlcNAc(b1-4)][GlcNAc(b1-2)Man(a1-6)]Man(b1-4)GlcNAc(b1-4)GlcNAc
Procedure, shortened: as §1

[18] = biological target: GlcNAc(b1-3)Gal(b1-4)GlcNAc(b1-2)[GlcNAc(b1-3)Gal(b1-4)GlcNAc(b1-6)]Man(a1-6)[GlcNAc(b1-3)Gal(b1-4)GlcNAc(b1-2)Man(a1-3)]Man(b1-4)GlcNAc(b1-4)GlcNAc
Procedure, shortened: as §1

[19] = biological target: GlcNAc(b1-3)Gal(b1-4)GlcNAc(b1-3)Gal(b1-4)GlcNAc(b1-2)[GlcNAc(b1-3)Gal(b1-4)GlcNAc(b1-3)Gal(b1-4)GlcNAc(b1-6)]Man(a1-6)[GlcNAc(b1-3)Gal(b1-4)GlcNAc(b1-3)Gal(b1-4)GlcNAc(b1-2)Man(a1-3)]Man(b1-4)GlcNAc(b1-4)[Fuc(a1-6)]GlcNAc
Procedure, shortened: as §1

[20] = biological target: GlcNAc(b1-3)Gal(b1-4)GlcNAc(b1-3)Gal(b1-4)GlcNAc(b1-3)Gal(b1-4)GlcNAc(b1-3)Gal(b1-4)GlcNAc(b1-2)[GlcNAc(b1-3)Gal(b1-4)GlcNAc(b1-3)Gal(b1-4)GlcNAc(b1-3)Gal(b1-4)GlcNAc(b1-3)Gal(b1-4)GlcNAc(b1-6)]Man(a1-6)[GlcNAc(b1-3)Gal(b1-4)GlcNAc(b1-3)Gal(b1-4)GlcNAc(b1-3)Gal(b1-4)GlcNAc(b1-3)Gal(b1-4)GlcNAc(b1-2)Man(a1-3)]Man(b1-4)GlcNAc(b1-4)[Fuc(a1-6)]GlcNAc
Procedure, shortened: as §1

B1: AT5G17240(42) (Arabidopsis thaliana), Q6NQJ8 (protein)
chain: MDLEHQTMETFLRWAAEIGISDSIDSSRFRDSCLGHSLSVSDFPDAGGRGLGAARELKKGELVLKVPRKALMTTESIIAKDLKLSDAVNLHNSLSSTQILSVCLLYEMSKEKKSFWYPYLFHIPRDYDLLATFGNFEKQALQVEDAVWATEKATAKCQSEWKEAGSLMKELELKPKFRSFQAWLWASATISSRTLHVPWDSAGCLCPVGDLFNYDAPGDYSNTPQGPESANNVEEAGLVVETHSERLTDGGFEEDVNAYCLYARRNYQLGEQVLLCYGTYTNLELLEHYGFMLEENSNDKVFIPLETSLFSLASSWPKDSLYIHQDGKLSFALISTLRLWLIPQSQRDKSVMRLVYAGSQISVKNEILVMKWMSEKCGSVLRDLPTSVTEDTVLLHNIDKLQDPELRLEQKETEAFGSEVRAFLDANCLWDVTVLSGKPIEFSRKTSRMLSKWRWSVQWRLSYKRTLADCISYCNEKMNNLLGTQDRLRDL
Q: What does the source list for B1?
A: glycan array binding signal (z-score) [1]: 0.123; glycan array binding signal (z-score) [2]: 0.458; glycan array binding signal (z-score) [3]: -0.37; glycan array binding signal (z-score) [4]: -0.375; glycan array binding signal (z-score) [5]: -0.276; glycan array binding signal (z-score) [6]: 6.64; glycan array binding signal (z-score) [7]: 0.044; glycan array binding signal (z-score) (Gal(a1-3)GalNAc): 1.94; glycan array binding signal (z-score) [8]: 8.82; glycan array binding signal (z-score) (Gal(a1-4)Gal(b1-4)Glc): 4.63; glycan array binding signal (z-score) [9]: 1.23; glycan array binding signal (z-score) [10]: -0.028; glycan array binding signal (z-score) (Gal(b1-4)Gal): 0.335; glycan array binding signal (z-score) [11]: -0.444; glycan array binding signal (z-score) [12]: -0.845; glycan array binding signal (z-score) (Gal(b1-6)Gal): -0.362; glycan array binding signal (z-score) (Gal3S6S(b1-4)GlcNAc6S): 1.61; glycan array binding signal (z-score) (Gal6S(b1-4)Glc): -0.21; glycan array binding signal (z-score) [13]: 3.08; glycan array binding signal (z-score) (GalNAc(b1-4)GlcNAc): 8.25; glycan array binding signal (z-score) (GalNAc4S6S(b1-4)GlcNAc): 1.39; glycan array binding signal (z-score) (GalNAc6S(b1-4)GlcNAc): -0.134; glycan array binding signal (z-score) (GlcA(b1-3)Gal): -0.785; glycan array binding signal (z-score) [14]: -0.54; glycan array binding signal (z-score) [15]: -0.607; glycan array binding signal (z-score) [16]: -0.394; glycan array binding signal (z-score) [17]: -0.434; glycan array binding signal (z-score) [18]: 2.56; glycan array binding signal (z-score) [19]: 1.12; glycan array binding signal (z-score) [20]: 1.33
